# Source: PubChem BioAssay (NCI)
# This is part of a sample that, as a whole, favours compounds with a hit. Of some 83,000 tested, about 20% had one in any assay.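 Percent growth is the endpoint: 0 to 100 indicates growth inhibition (40 means 60% inhibition), 0 means no net growth, and negative values indicate cell death.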 The source made the active and inactive calls.
# Tested on: OVCAR-5 ovarian
# Test: NCI-60 one-dose screen, 48 h (100 = growth as untreated, 0 = no growth, -100 = all killed)
# Conditions: 10 µM
# Experimental: Growth inhibition of the OVCAR-5 human tumor cell line is measured as a screen for anti-cancer activity. Cells are grown in 96 well plates and exposed to the test compound for 48 hours. Compounds are tested at a single concentration, which is 10^-5 M for most compounds. The reported endpoint is percent growth (GI% or GIPRCNT), where numbers from 0 - 100% represent growth inhibition, and numbers from -100% - 0 represent cell death. For example, a value of 40 represents 60% growth inhibition. A value of 0 means no net growth occurred over the course of the experiment. A value of -40 indicates 40% of cells at the beginning of the experiment died by the end of the experiment. A value of -100 means all cells are dead at the end of the experiment.
# NCI-60 Human Tumor Cell Lines Screen was performed using the standard one-dose NCI protocol, which is described in more detail at https://dtp.cancer.gov/discovery_development/nci-60/default.htm.
# Compounds with GIPRCNT values below 10 were considered active. Activity score was based on GIPRCNT using the following formula: […]
# Score is 0 for GIPRCNT values of 100 or above, 50 for GIPRCNT values of 0, and 100 for GIPRCNT values of -100.
row,SMILES,growth
1,COc1ccc2c(c1)O/C(=C\c1ccc([N+](=O)[O-])s1)C2=O,61.4% (inactive)
2,O=c1[nH]c(-c2ccc(Cl)cc2)nc2sc3c(c12)CCCC3,103% (inactive)
3,COc1cc2cc3c(nc2cc1OC)CCN3Cc1ccc(NC(=O)Nc2ccc(F)cc2F)cc1,105% (inactive)
4,COc1ccc(OC)c(/C=C/c2nc(SC)n(-c3ccc(Cl)cc3)n2)c1,112% (inactive)
5,O=C(CCCCC[P+](c1ccccc1)(c1ccccc1)c1ccccc1)NC(COC(=O)C(Cl)Cl)(COC(=O)C(Cl)Cl)COC(=O)C(Cl)Cl,98.6% (inactive)
6,CC1CC(=O)OC(C)C1 (stereo not given),105% (inactive)
7,COc1ccc(-n2c(SCc3cc(OC)c(OC)c(OC)c3)nc3ccc(C)cc3c2=O)cc1,80.6% (inactive)
8,NC1=NC(=O)C(c2ccccc2)(c2ccccc2)S1,109% (inactive)
9,COc1cc2nc(Nc3cccc(NC(C)=O)c3)nc(N)c2cc1OC,117% (inactive)
10,N#Cc1cccc(OCc2nc(N)nc(N)c2-c2ccc(Cl)c(Cl)c2)c1,35.6% (inactive)
11,Nc1ncnc2[nH]c(=O)[nH]c12,87.9% (inactive)
12,CCN(CC)Cc1cc(Nc2ccnc3cc(Cl)ccc23)ccc1OC,109% (inactive)
13,COc1ccc(-c2nc3ccccn3c2-c2nnc(-c3cc(OC)c(OC)c(OC)c3)o2)cc1,82.7% (inactive)
14,COc1ccc(-c2nc(-c3nc4cc(Cl)c(F)cc4[nH]3)c3ccccn23)cc1,98% (inactive)
15,COc1cc(-c2cc(/C=C3\C(=O)Nc4cc(Cl)ccc43)[nH]n2)cc(OC)c1OC,65% (inactive)
16,COc1ccc(/C=C2/CN(C(=O)c3ccccc3F)C/C(=C\c3ccc(OC)cc3)C2=O)cc1,106% (inactive)
17,CCCCCCCC(C)NCCO (stereo not given),111% (inactive)
18,O=S(=O)(NCCCNc1nccc(-c2c(-c3ccc(F)cc3)nc3sccn23)n1)c1ccc(F)cc1,62.7% (inactive)
19,N#Cc1ncc(-c2cc(F)c(F)c(F)c2)c(NC2CCCCCC2)n1,104% (inactive)
20,O=C(Nc1cccc(-n2cc(-c3ccncc3)c(-c3cc(O)cc(Cl)c3)n2)c1)c1ccc(N2CCOCC2)c(C(F)(F)F)c1,81.4% (inactive)

row,SMILES,growth
1,CC/C(=C(/c1ccc(OCCN(C)C)cc1)c1ccc(OC(=O)CCCCCCCCC(=O)c2c(C)[nH]c(/C=C3\N=C(c4ccc[nH]4)C=C3OC)c2C)cc1)c1ccccc1,103% (inactive)
2,CN(C)c1ccc(N=C2C=CC(=O)c3ccccc32)cc1,88% (inactive)
3,O=C(Nc1ccncc1)C(=O)c1cn(S(=O)(=O)c2cccc(Cl)c2)c2ccccc12,107% (inactive)
4,O=C(C[P+](c1ccccc1)(c1ccccc1)c1ccccc1)C[P+](c1ccccc1)(c1ccccc1)c1ccccc1,-94.9% (active)
5,COc1ccc(S(=O)(=O)Nc2c(/C=C\c3cc(OC)c(OC)c(OC)c3)ccc(OC)c2O)cc1,29.5% (inactive)
6,COc1ccc(-c2nc(-c3nc4ccc(OC)cc4[nH]3)cc3c2[nH]c2ccccc23)cc1,90% (inactive)
7,CN(C)N=Nc1nn(C(=O)Nc2ccc(Cc3ccccc3)cc2)c2ccccc12,71% (inactive)
8,COc1ccc(OC)c2c1C(=O)CC2C (stereo not given),112% (inactive)
9,C=C(C(=O)c1ccccc1)C(NC(C)(C)C)c1ccccc1 (stereo not given),-29.2% (active)
10,COc1cc(-c2cc(/C=C/C(=O)c3ccc4c(c3)OCO4)[nH]n2)cc(OC)c1OC,83.3% (inactive)
11,Cc1ccc(NC(=O)Nc2c(Cl)cccc2Cl)cn1,119% (inactive)
12,CCc1ccc2c(c1)N(CCO)C1=C(C(=O)OC1)C2c1cc(OC)c(OC)c(OC)c1 (stereo not given),36.6% (inactive)
13,CCOC(=O)C(CSC(c1ccccc1)(c1ccccc1)c1ccccc1)NC(=O)C(CSC(c1ccccc1)(c1ccccc1)c1ccccc1)NC(c1ccccc1)(c1ccccc1)c1ccccc1 (stereo not given),106% (inactive)
14,O=C1OCC2=C1C(c1ccc(Cl)c(Cl)c1)c1cc3c(cc1N2CCO)OCCO3 (stereo not given),34.3% (inactive)
15,O=C(O)C(SC(C(=O)O)c1ccccc1)c1ccccc1 (stereo not given),106% (inactive)
16,COc1ccc2c(c1)/C(=C\c1c[nH]c3ccc(OC)cc13)C(=O)N2,64.8% (inactive)
17,COc1cc(Nc2ncnc(Nc3ccc4c(n3)NC(=O)C(C)(C)O4)n2)cc(OC)c1OC,29.3% (inactive)
18,COc1ccc(-c2nn(-c3cccc(NC(=O)Nc4ccc(Cl)c(C(F)(F)F)c4)c3)cc2-c2ccncc2)cc1Cl,39.8% (inactive)
19,COc1ccc2c(c1)sc1nc(-c3ccccc3)c(-c3cccnc3)n12,110% (inactive)
20,O=C1OCC2=C1C(c1cccc(Br)c1)c1cc3c(cc1N2CCO)CCC3 (stereo not given),22.4% (inactive)
